Rows were chosen to be rich in hits. Some 1.8% of all compounds tested hit in one or more screens of this group.
GSTO1 inh: GSTO1 inhibition, counter-screen for RBBP9 inhibitors; P78417; recombinant GSTO1, activity-based probe fluorescence polarization; inhibition, % at 5.96 µM; 300,000 tested, 1.1% active; AID 1974;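 active means inhibition above the campaign mean inhibition plus 3 SD, cut at about 35% in these data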
Target sequence (P78417 whole entry, looked up): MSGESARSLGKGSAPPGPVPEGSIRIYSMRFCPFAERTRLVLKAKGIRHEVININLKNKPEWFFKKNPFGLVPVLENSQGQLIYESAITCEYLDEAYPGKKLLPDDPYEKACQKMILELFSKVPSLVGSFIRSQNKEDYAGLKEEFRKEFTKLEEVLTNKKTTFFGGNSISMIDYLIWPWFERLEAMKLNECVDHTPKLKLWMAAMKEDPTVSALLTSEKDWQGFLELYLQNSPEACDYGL
Fam108B inh: blocks mouse Fam108B hydrolase in RBBP9 counter-screen | recombinant Fam108B, FP-Rh probe fluorescence polarization | inhibition, % at 9.51 µM | 300,000 tested, 0.33% active;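 active means inhibition above the screen mean inhibition plus 3 SD, computed separately per campaign, cut at about 18% in these data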;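 further: inhibitors lower polarization as less probe binds the enzyme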
LYPLA1 counter: blocks human lysophospholipase 1, a PME1 counter-screen. O75608. recombinant LYPLA1, FP-Rh probe fluorescence polarization. inhibition, % at 5.9 µM. 320,000 tested, 0.16% active. AID 2174;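 active means inhibition above the mean of all tested compounds plus 3 SD, set per campaign, cut at about 14% in these data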;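 further: inhibitors block serine hydrolase probe labeling of LYPLA1 so polarization falls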
LYPLA2 counter: LYPLA2 (human) inhibition in PME1 counter-screen; recombinant LYPLA2, FP-Rh probe fluorescence polarization; inhibition, % at 5.9 µM; 320,000 tested, 0.38% active; AID 2177;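 active means inhibition above the screen-wide mean plus 3 SD, limit set per campaign, cut at about 26% in these data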
PME-1 inh: PME-1 (human) inhibition. Q9Y570. recombinant PME-1, FP-Rh probe fluorescence polarization. inhibition, % at 5.9 µM. 320,000 tested, 0.53% active. AID 2130;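 active means inhibition above the campaign mean of all compounds plus 3 SD, cut at about 26% in these data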;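 further: competitive labeling of PME-1 active site by serine hydrolase directed probe; inhibitors block probe labeling so polarization falls and inhibition rises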
Target sequence (Q9Y570 whole entry, looked up): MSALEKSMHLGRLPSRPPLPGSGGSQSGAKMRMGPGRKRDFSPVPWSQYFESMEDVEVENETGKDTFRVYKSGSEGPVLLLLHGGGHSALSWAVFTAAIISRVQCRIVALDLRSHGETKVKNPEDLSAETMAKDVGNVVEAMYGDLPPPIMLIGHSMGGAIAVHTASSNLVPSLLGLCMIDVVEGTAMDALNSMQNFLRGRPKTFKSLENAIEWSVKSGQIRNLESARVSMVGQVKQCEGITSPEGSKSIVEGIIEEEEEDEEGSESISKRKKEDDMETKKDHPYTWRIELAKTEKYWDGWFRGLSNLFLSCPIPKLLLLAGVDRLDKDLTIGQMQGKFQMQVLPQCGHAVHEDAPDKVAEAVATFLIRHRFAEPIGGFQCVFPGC
PAD4 FP inh: blocks human protein arginine deiminase 4; 330,000 tested, 0.41% active; inhibition, % at 6.36 µM; recombinant PAD4, RCA probe fluorescence polarization; AID 485272; Q9UM07;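 active means percent inhibition above a cutoff equal to the mean of all tested compounds plus 3 SD, cut at about 15% in these data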
GSTO1 inh conf: confirmation of human GSTO1 inhibitors; shares compounds with GSTO1 inh; recombinant GSTO1, probe fluorescence polarization; inhibition, % at 5.96 µM; 2,400 tested, 54% active; AID 2176;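 active means inhibition above the primary screen's cutoff, its mean inhibition plus 3 SD, cut at about 35% in these data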;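 further: loss of polarization as inhibitors block binding of rhodamine sulfonate ester activity probe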
GSTO1 recomb ABPP: blocks recombinant human glutathione S-transferase omega 1. recombinant GSTO1, gel ABPP SE-Rh probe fluorescence. 130 tested, 30% active. inhibition, % at 1 µM. shares compounds with GSTO1 inh;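 active means inhibition of the enzyme GSTO1 above about 75%, limit read from the data; inactive means inhibition below that limit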
Hits are given with their value; . = inactive; / = no result given.

SMILES | GSTO1 inh | Fam108B inh | LYPLA1 counter | LYPLA2 counter | PME-1 inh | PAD4 FP inh | GSTO1 inh conf | others
COc1ccc(N)cc1-n1c(C)ccc1C | 45 | . | . | . | . | . | .
Cc1cc(OCC(=O)NCCCN2CCCC2=O)c2c(C)c(C)c(=O)oc2c1 | . | . | . | . | . | . | /
O=C(NCCc1ccccn1)c1cncc(Br)c1 | . | . | . | . | . | . | /
O=C(c1ccc(Br)o1)N1CCN(c2ccc3nnc(-c4ccccc4)n3n2)CC1 | 40 | . | . | . | . | . | .
Cc1cc(O)c(Oc2cc(C)cc(O)c2O)c(O)c1 | 56.2 | . | . | . | . | . | .
Cc1cc(=O)n(-c2ccc(C(=O)O)cc2)[nH]1 | 63.1 | . | . | . | . | . | .
COc1ccc(S(=O)(=O)/N=C2/NC(=O)/C(=C\c3cc(OC)c(OC)cc3[N+](=O)[O-])S2)cc1 | . | . | . | . | . | . | /
CCN(CCCNS(=O)(=O)c1ccc2c(c1)oc(=O)n2C)c1cccc(C)c1 | 38.2 | . | . | . | . | . | 36.2
COc1ccc(-c2nonc2NC(=O)c2ccco2)cc1OC | . | . | . | . | . | . | /
CCOC(=O)c1cnc(-n2[nH]c(C)cc2=O)[nH]c1=O | 42 | . | . | . | . | . | .
CN=c1scc(C)n1/N=C/c1ccc(O)c(O)c1O | 73.8 | . | . | . | . | . | .
Cc1ccccc1-n1ncc2c([N+](=O)[O-])cc([N+](=O)[O-])cc21 | 39 | . | . | . | . | . | .
COc1ccccc1NS(=O)(=O)c1cc([N+](=O)[O-])ccc1N/N=C/c1c(C)[nH]c2ccccc12 | . | . | . | . | . | . | /
O=C(c1cc(COc2ccc(F)cc2Cl)on1)N1CCCCCC1 | . | . | . | . | . | . | /
CCc1nnc(NS(=O)(=O)c2ccc(NC(=S)NC(=O)/C=C/c3ccc(F)cc3)cc2)s1 | . | . | . | . | . | . | /
CN(CC(=O)Nc1ccc(N2CCOCC2)cc1)C(=O)CCNC(=O)c1ccc(Br)cc1 | . | . | . | . | . | . | /
O=C(/C=C/c1ccc(O)cc1)c1ccc(NC2=C(N3CCCCC3)C(=O)c3ccccc3C2=O)cc1 | 65 | . | . | . | . | . | 51
CC1=NN(c2ccc(C(=O)O)cc2)C(=O)/C1=C\c1ccc(OC(=O)c2cccs2)cc1 | 55 | . | . | . | . | . | .
Cc1ccccc1N=Cc1cccc(O)c1O | 70 | . | . | . | . | . | .
O=C1/C(=C\c2ccc(C(F)(F)F)cc2)CSc2sccc21 | . | . | . | . | . | . | /
CCSc1nnc(NC(=O)C(C(F)(F)F)C(F)(F)F)s1 | 38 | . | . | . | . | . | 48
Cc1ccc(S(=O)(=O)N2CCOCC2)cc1NS(=O)(=O)c1ccc(F)c(F)c1 | / | / | . | . | . | . | /
COc1cc(CNc2ccc(O)cc2)cc(Br)c1OCc1ccccc1 | 53 | . | . | . | . | . | .
CC(C)[C@H](NC(=O)N1CC(=O)Nc2ccccc21)C(=O)N[C@H](Cc1ccccc1)C(=O)O | . | . | . | . | . | . | /
NC(=O)N/N=C/c1coc2ccc(O)cc2c1=O | 69.8 | . | . | . | . | . | .
SMILES | GSTO1 inh | Fam108B inh | LYPLA1 counter | LYPLA2 counter | PME-1 inh | PAD4 FP inh | GSTO1 inh conf | others
COc1ccc(/C(C)=N/NC(=O)c2ccncc2)cc1 | . | . | . | . | . | . | /
COc1cc(/C=C(/C#N)C(=O)NCCc2c[nH]c3ccccc23)ccc1OCc1ccccc1F | . | . | . | . | . | . | /
COc1cccc(-n2c(N)cc(=O)nc2SCC(=O)N2CCN(c3ccccc3)CC2)c1 | . | . | . | . | . | . | /
O=C(NC1(O)C(=O)c2ccccc2C1=O)c1ccccc1 | 77 | . | . | . | . | . | 82
CC(=O)N(Cc1c(C)nn(-c2ccccc2)c1Cl)c1ccc(Cl)cc1 | . | . | . | . | . | . | /
CN(C1=C(N2CCCCC2)C(=O)c2ccccc2C1=O)c1ccccc1 | 50 | . | . | . | . | 16 | .
COc1ccc(/C=C2/C(=O)N(c3ccccc3)N=C2C)cc1Br | 58 | . | . | . | . | 43 | .
CCC1Oc2ccc(C)cc2N(CC(=O)NCc2cccs2)C1=O (configuration not stated) | . | . | . | . | . | . | /
COc1ccc(C(OCC2CO2)c2ccc(OC)cc2)cc1 (configuration not stated) | 82 | . | . | . | . | . | 92 | GSTO1 recomb ABPP=.
O=c1ccc2cc(S(=O)(=O)N3CCOCC3)ccc2o1 | 42 | . | . | . | . | . | .
O=C(Cc1ccccc1)NC1(O)C(=O)c2ccccc2C1=O | 72 | . | . | . | . | . | 75
COc1ccc(C2=NN(C(=O)CCC(=O)O)C(c3ccccc3OC)C2)cc1 (configuration not stated) | . | . | . | . | . | . | /
CCN(CC)c1ccc(NS(=O)(=O)c2ccc3c(c2)oc(=O)n3C)c(C)c1 | 70 | . | . | . | . | . | 70
CCOCC(=O)Nc1nnc(Cc2ccc(OC)cc2)s1 | 39 | . | . | . | . | . | .
Cc1ccc(C(=O)N/N=C2\CC3CC=CC23)c(C)c1 (configuration not stated) | . | . | . | . | . | . | /
CCN(CC(=O)Nc1ccccc1C(F)(F)F)C(=O)C1CSC2(C)CCC(=O)N12 (configuration not stated) | . | . | . | . | . | . | /
CCC(=O)N(C1=C(NC)C(=O)c2ccccc2C1=O)C(C)C | 50 | . | . | . | . | . | .
COc1ccccc1C(=O)Nc1ccc(S(=O)(=O)Nc2cc(C)nc(C)n2)cc1 | . | . | . | . | . | . | /
COc1ccc(C)cc1S(=O)(=O)N(CC(=O)O)c1ccc(F)cc1 | . | . | . | . | . | . | /
CCOC(=O)c1ccccc1NC1c2ccccc2C(=O)N1c1ccc(C)cn1 (configuration not stated) | 75.7 | . | . | . | . | . | .
c1cc2c3c(cccc3c1)NC1(CCCCCC1)N2 | 53 | . | . | . | . | . | .
Cc1ccc2c(c1)[C@@H]1[C@H](CO2)[C@H](c2ccccc2)[C@]2(C)C(=O)N[C@H](C)C(=O)N12 | / | / | / | / | / | . | /
CCC(SC1=NCCS1)C(=O)Nc1nnc(-c2ccccc2OC)s1 (configuration not stated) | 59.5 | . | . | . | . | . | 60.6
Cc1ccccc1NC(=O)C(Cl)=C(Cl)Cl | 43.8 | . | . | . | . | . | .
O=C(NC1CCCCC1)C(c1cccnc1)N(C(=O)CCl)c1ccccc1Cl (configuration not stated) | 88 | . | . | . | . | . | 83 | GSTO1 recomb ABPP=.
CCCCc1cc(=O)oc2cc(OC(C)C(=O)NCCN3CCOCC3)c(Cl)cc12 (configuration not stated) | . | . | . | . | . | . | /

Compound activity: PubChem, The Scripps Research Institute Molecular Screening Center
